DAT uptake mod: modulates human dopamine transporter uptake under cocaine; B-score at 10 µM; AID 449768; hit rate 1.3% among 110,000; LLC-PK1 hDAT cells, [14C]-dopamine uptake with cocaine IC80; actives deviate in either direction;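 active = Z score or B-score, a plate-position-corrected score, falls beyond the plate's 99.7% confidence bounds, in either direction; inactive = both scores lie inside the 99.7% bounds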;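 note: scored against the spread of the other compound wells on the same plate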
D1 mod: D1 dopamine receptor (human) allosteric modulation; hit rate 5.9% among 58,000; AID 641; HEK293 D1, CRE-luciferase, dopamine EC30 potentiation; actives deviate in either direction; B-score at 10 µM; P21728;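 active = luminescence count or its row- and column-corrected plate score outside the 99.7% band of the plate's sample wells, on either side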
BAP1 block: blocks human BAP1 ubiquitin-AMC hydrolysis | hit rate 0.48% among 72,000 | recombinant BAP1, Ub-AMC hydrolysis fluorescence kinetic; hits give low values | AID 436 | Q92560 | calls only at 20 µM;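 active = activity remaining at or below 50% of control, provided the compound also passes the data quality filters; inactive = the rest, including low values that fail the filters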;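 note: 100% = DMSO wells rate and 0% = substrate alone blank rate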
Target sequence (Q92560 whole entry, looked up): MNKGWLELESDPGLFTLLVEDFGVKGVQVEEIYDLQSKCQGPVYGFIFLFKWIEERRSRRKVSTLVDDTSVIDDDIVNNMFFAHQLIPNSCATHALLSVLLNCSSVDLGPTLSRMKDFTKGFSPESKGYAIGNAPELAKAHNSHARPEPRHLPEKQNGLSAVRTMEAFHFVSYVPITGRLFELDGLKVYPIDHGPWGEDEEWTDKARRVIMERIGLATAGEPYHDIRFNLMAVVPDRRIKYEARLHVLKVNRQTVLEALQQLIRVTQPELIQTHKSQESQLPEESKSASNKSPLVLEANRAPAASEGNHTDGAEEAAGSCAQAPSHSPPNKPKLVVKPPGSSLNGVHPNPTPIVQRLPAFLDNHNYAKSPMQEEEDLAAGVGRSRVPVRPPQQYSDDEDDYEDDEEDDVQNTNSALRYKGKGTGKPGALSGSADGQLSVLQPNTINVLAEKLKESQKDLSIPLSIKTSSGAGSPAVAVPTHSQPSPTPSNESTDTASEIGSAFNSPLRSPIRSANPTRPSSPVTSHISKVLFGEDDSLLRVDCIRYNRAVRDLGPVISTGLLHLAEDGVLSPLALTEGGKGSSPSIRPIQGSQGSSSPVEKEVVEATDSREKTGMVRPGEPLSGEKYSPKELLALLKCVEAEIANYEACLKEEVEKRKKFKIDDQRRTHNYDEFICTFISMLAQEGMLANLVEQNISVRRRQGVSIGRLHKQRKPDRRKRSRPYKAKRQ
* = called active by the depositor; i = inactive; nt = no result given; + = active, no number. This is one part of a sample in which hits are shown more often than they occur.

SMILES	DAT uptake mod	D1 mod	BAP1 block
Cc1c(C(=O)OCCOc2ccccc2)[nH]c2c1C(=O)CCC2	1.11	-3.78*	i
COC(=O)C(NC(=O)C(c1ccccc1)c1ccccc1)C12CC3CC(CC(C3)C1)C2 (stereo not drawn)	nt	nt	i
CC(C)OC(=O)C(C)Oc1ccc(C(=O)NCCc2ccccc2)cc1 (stereo not drawn)	-7.08*	nt	nt
Cc1ccc(OCC(=O)Nc2ccccc2C)cc1C	nt	nt	i
COc1ccc(N2C(=O)C3CCCN3C2c2cccc(C)c2)cc1Cl (stereo not drawn)	-1.83	-0.73	i
O=C(c1cc(-c2ccc3c(c2)OCO3)on1)N1CCOCC1	-0.774	-4.47*	i
Cc1nn(-c2ccccc2)c2sc(C(=O)OCn3nnc4ccccc4c3=O)cc12	nt	1.62	+
CCC(c1nnnn1CC1CCCO1)N(CCN1CCOCC1)Cc1cc2cc(C)ccc2[nH]c1=O (stereo not drawn)	-1.8*	-0.404	i
Cc1ccc(/C=C/c2nnc(-c3ccccc3)o2)cc1	0.595	nt	nt
CC1=C(/C=C/C(C)=C/C=C/C(C)=C/C(=O)Nc2ccc(O)cc2)C(C)(C)CCC1	nt	nt	+
CC(=O)c1cccc(NC(=O)Cc2cccs2)c1	-0.119	-0.117	i
N#CCCN1CCN(C(=S)c2ccc(-c3ccc(Cl)c(Cl)c3)o2)CC1	1.34	-0.0393	i
CCc1nc(N)c(C#N)c(-c2cccn2C)c1C	-0.448	0.631	i
CC1CCc2ccccc2N1C(=O)c1cccs1 (stereo not drawn)	-7.3*	nt	i
CC(Oc1ccc(C(=O)NCCc2ccccc2)cc1)C(=O)O (stereo not drawn)	-0.57	nt	nt
CN1CCN(/C=N/c2c(C#N)cnn2Cc2ccccc2)CC1	0.727	-1.01	i
CC(=O)Oc1ccccc1-c1nc(C)nc(N(C)C(C)=O)n1	-2.81*	0.00357	i
CC(C)CCn1c(CO)nc2ccccc21	nt	nt	i
CCn1c(SCC(=O)Nc2ccc3c(c2)OCO3)nc2c1c(=O)n(C)c(=O)n2C	0.761	3.24	i
COc1ccc(CN(Cc2nc3ccccc3c(=O)[nH]2)C(=O)C(C)(C)C)cc1	0.131	-4.9*	i
COc1ccc(NC(=O)Cn2nc(C(F)(F)F)c3c2CCCC3)cc1OC	0.203	nt	nt
CCCc1c(C(=O)OCC)[nH]c2c1C(=O)CCC2	0.46	0.636	i
O=C(c1ccco1)N1CCN(C(=O)c2cccc3c2C(=O)N(C2CCCCC2)C3)CC1	nt	-3.39*	i
COc1ccc(Cl)cc1Nc1nc(N)nc(C(F)(F)F)n1	-0.225	nt	nt
Cc1c(C#N)c2ncnc(-c3ccccc3)c2n1-c1ccccc1	0.114	0.915	i
SMILES	DAT uptake mod	D1 mod	BAP1 block
Cc1cc(NC(=O)C(C)C)ncc1NC(=O)c1cccc(F)c1	0.971	0.145	i
O=C(Nc1nnc(-c2ccco2)s1)C1CC1	0.599	0.845	i
CCOC(=O)c1nnc(-c2ccc(C)cc2)nc1Oc1ccc(Cl)cc1Cl	-2.69*	nt	nt
COc1cc(C2C(C(=O)OC3CCCCC3)=C(C)NC3=C2C(=O)CC(c2ccccc2)C3)cc(Br)c1O (stereo not drawn)	nt	nt	i
C=CCn1c(NC(=O)c2ccco2)nc2ccccc21	nt	nt	i
O=c1oc2ccc(Br)cc2cc1-c1nnc(-c2ccncc2)o1	nt	nt	i
CCOC(=O)c1c(C)[nH]c(C(=O)CSc2ccccc2)c1C	-1.92	-2.85*	i
Cc1cc(N)n2nc(-c3ccccc3)cc2n1	nt	-3.43*	i
O=C1C2C3c4ccccc4C(CO)(c4ccccc43)C2C(=O)N1c1ccc([N+](=O)[O-])cc1 (stereo not drawn)	nt	nt	i
CCCn1c(SCC(=O)c2cc(OC)ccc2OC)nc2c1c(=O)n(C)c(=O)n2C	nt	1.67	i
Cn1cccc1Cc1nnc(SCC(=O)Nc2ccc(F)cc2F)n1-c1ccc(F)cc1	-8.37*	1.03	i
O=S(=O)(c1ccccc1)N1N=C(c2ccccc2)CC1c1ccc(Br)cc1 (stereo not drawn)	nt	nt	i
CCn1cc(C(=O)OCC(=O)Nc2c(C)n(C)n(-c3ccccc3)c2=O)c(=O)c2ccc(C)nc21	1.29	0.642	i
CC(O)CNc1nc2c(c(=O)n(C)c(=O)n2C)n1Cc1cccc(Br)c1 (stereo not drawn)	0.859	-0.587	i
CCS(=O)(=O)c1ccc2c(c1)N(S(C)(=O)=O)CC(C(=O)NC1CC1)O2 (stereo not drawn)	-1.13	nt	nt
Cc1cc(C)c2cc(CN(Cc3ccc4c(c3)OCO4)Cc3nnnn3Cc3ccco3)c(=O)[nH]c2c1	2.95*	2.75	i
Brc1ccc(-c2nc(-c3ccccn3)no2)o1	1.1	nt	i
COc1ccc(NC2OC(C(O)CO)C(O)C2O)cc1 (stereo not drawn)	nt	nt	i
Cc1ccc(-c2csc(Nc3cccc(C)c3C)n2)cc1	nt	nt	i
COc1ccc(CCNC(=O)c2[nH]c(C)c(C(C)=O)c2C)cc1OC	-0.862	0.103	i
CCCOC(=O)c1cccc(NC(=O)COc2c(C)cccc2C)c1	nt	nt	i
CCOC(=O)C1=C(O)/C(=C/c2cn(CC(=O)N3CCCC3)c3ccccc23)SC1=Nc1ccccc1	-8.27*	nt	nt
Cc1ccnc(Nc2nc(-c3c(C)nc4sccn34)cs2)c1	0.791	0.524	i
Cn1c(C(=O)NCCCN2CCN(c3ccc(F)cc3)CC2)cc2c(=O)n(C)c3ccccc3c21	nt	-5.2*	i
COC(=O)n1c(=O)oc2cc(S(=O)(=O)N3CCCCC3)ccc21	-0.461	-6.83*	i
SMILES	DAT uptake mod	D1 mod	BAP1 block
Cc1ccc(-c2csc(NC(=O)CSc3nc(C)cc(=O)[nH]3)n2)cc1	2.32*	nt	nt
COc1ccc(CN2CCCC2C(=O)Nc2ccc(OC)c(OC)c2)cc1OC (stereo not drawn)	0.362	-0.0104	i
Cc1cccc(-n2nc3c(c2NC(=O)c2ccco2)CSC3)c1	nt	nt	i
COCCCNC(=O)c1cccs1	2.66*	nt	nt
Cc1c(N=Cc2ccccc2F)c(=O)n(-c2ccccc2)n1C	nt	nt	i
CCOC(=O)c1nc(N)c(=O)n(-c2ccc(C)cc2)n1	-0.545	nt	nt
COc1ccc(C2CC(c3cccs3)=Nc3ccccc3S2)c(OC)c1 (stereo not drawn)	nt	nt	i
COc1cc(OC)c(NC(=O)CCNC(=O)Cn2ccc3ccccc3c2=O)cc1Cl	-0.937	nt	nt
Nc1nonc1C(=O)NCCNCc1ccccc1OCc1ccccc1F	-0.0217	-2.25	i
O=c1c2c(nc3cc(-c4cccc(Cl)c4)[nH]n13)CCC2	-0.8	nt	nt
N#Cc1c(NC(=O)CSc2ncccn2)oc(-c2ccccc2)c1-c1ccccc1	-0.0842	nt	nt
COc1cc(CNCCc2c[nH]c3ccccc23)ccc1OCc1ccc(F)cc1	4.35*	nt	nt
O=C1NCCCC2c3cc(O)c4ccccc4c3OC12N1CCCCC1 (stereo not drawn)	-3.42*	0.000953	i
Cc1cccc(C(=O)Nc2cccc(NC(=O)c3cccc(C)c3)c2)c1	nt	nt	i
CCOc1ccc(C2NC(=O)NC(C)=C2C(=O)OC(C)C)cc1 (stereo not drawn)	nt	nt	i
O=C(COc1ccc(/C=N/NC(=O)c2ccccc2)cc1)Nc1ccc([N+](=O)[O-])cc1	-0.00963	nt	nt
CC1(C)O[C@@H]2C[C@H]3[C@@H]4CCC5=CC(=O)C=C[C@]5(C)[C@@]4(F)[C@@H](O)C[C@]3(C)[C@]2(C(=O)CO)O1	1.73	0.313	i
Cc1cc(N2CCCC2=O)cc(C)c1S(=O)(=O)NCCOc1ccc(C(C)(C)C)cc1	-2.77*	nt	nt

From PubChem
